In the OligoGym collection one finds sensor-assay potency score (higher = more potent) data, which are given here for 40 sequences.
Note: reference of the scale not given here.

The first assay deals with FAM117A. Nature of the assay: pooled miR-30 sensor sort-seq; sequence = guide strand. The settings on record: shRNA.
Consider AAATAGAGTCTCTACATCGATA, for which the sensor-assay potency score (higher = more potent) was -1.34.
In turn, TGTAGCTATGATTAGGTCGAGG came in with a sensor-assay potency score (higher = more potent) of -1.12.
On the same count and under the same terms, in the case of TATACAAACTTCAAACAGCTGC it was -0.329.
On to TACACACTGACTTTTCTGGGGC, for which the sensor-assay potency score (higher = more potent) is 0.0109.
On the same count and under the same terms, with TTGTCATTGGTGCAGCAGGTGA the figure was -1.77.
Still for that read-out and setting: with TTGAAATGGACTTTGTTCTTGT the figure was 1.01.
The same measure, in the same setting: in the case of TCACCTTCTAGCTCTTGCCAGG it was -1.11.
TTCTTCAAACACACGCACTTTC yielded a sensor-assay potency score (higher = more potent) of -0.795.
Still for that read-out and setting: with TTTTCTAATCCATCCAGCCCTG the figure was -0.672; with TTAACATTCTTCAATTTTGTGT, -0.138; with AACTCGAACATTAACATTCTTC, -0.482.

A further assay deals with FAM127A. Described as above. The settings on record: shRNA.
TGTAGGAGCCCGTCTGCACGAT came in with a sensor-assay potency score (higher = more potent) of -1.04.
Still for that read-out and setting: with TCGGTATCGCCGTCAAACGTCT the figure was -1.19; with TCGCTGGAGAACGTGTTCTCGT, -1.32.
Same read-out and setting: with ATCTCGGCCAGAAAGCCCCGGT the figure was -0.915; with TATCGCCGTCAAACGTCTCGGG, -0.476.
The same measure, in the same setting: with TCGGTCGGTATCGCCGTCAAAC the figure was -1.87; with TCGCCGTCAAACGTCTCGGGAA, -1.08.
The sequence ATTGAGGAGGGGGCTCTCCTTC registered a sensor-assay potency score (higher = more potent) of -1.52.
The sequence AAAGACTCGCTTCATCTCGGCC showed a sensor-assay potency score (higher = more potent) of -1.07.
On the same count and under the same terms, with ATCGCCGTCAAACGTCTCGGGA the figure was -1.14.
Same read-out and setting: with TTCATCTCGGCCAGAAAGCCCC the figure was -0.891.

The target in the next assay is FAM134A. Described as above. The settings on record: shRNA.
On to TTCAAGTCAACACCTGCACAGA, for which the sensor-assay potency score (higher = more potent) is -0.356.
On the same count and under the same terms, with TATTTTTCAAGTCAACACCTGC the figure was -0.352; with AACAGCAACACTCCTAGCCAGG, -1.64; with TTCTTCACATCCACCACTGGGG, -0.152.
On the same count and under the same terms, with AAGAGTGTAACTACTGGCCTGA the figure was 0.464; with TTCTTGGTCTGACTGTACCAGA, -0.779.
On the same count and under the same terms, in the case of TACACAGACTACAGTGACCTAA it was -0.201.
Take TACCAGAGAATGGATGTCGGGC: the sensor-assay potency score (higher = more potent) was -0.337.
Still for that read-out and setting: in the case of TTTCTTCACATCCACCACTGGG it was -0.774.
Still for that read-out and setting: with TAAGAGTGTAACTACTGGCCTG the figure was -0.0872; with TGAATCTGGAAGGTGAGCCAGC, -0.0919; with TTGGCTTCTGCCTTCATGCTGT, 0.471.

For the next assay, the target named is FAM151A. Described as above. To be noted: shRNA.
As for TGTCATAGTAGACTTGGTGGAC, the sensor-assay potency score (higher = more potent) amounted to 0.221.
The same measure, in the same setting: with TAAGATGTCAGCGTTGATCCAT the figure was 0.0658; with TACATTGACGTCAGCCTCCAGG, -0.38.
Still for that read-out and setting: in the case of TTTGCCTTCCTCTGTCAGCTGC it was 0.237.
Still for that read-out and setting: in the case of AAAGATGTCATAGTAGACTTGG it was 0.264.
TAGCCTGTAGTAGACTCGGGTC displayed a sensor-assay potency score (higher = more potent) of -0.281.
